# PubChem BioAssay AID2314 (National Center for Advancing Translational Sciences (NCATS), 2010)
# The whole screen tested about 300,000 compounds, of which about 37,000 (12%) were called active. No stated cut-off is given here; in the data, active means max response mostly above about 13% (no sharp cut-off); inactive means mostly below about 14%. The list comes from a sample in which actives are over-represented; it also holds similar structures and randomly drawn compounds.
# Experiment: Cycloheximide Counterscreen for Small Molecule Inhibitors of Shiga Toxin; further: read at 38.3 µM for the half of the compounds with a filed dose; 0% is about no effect
# Details: cell reporter, cycloheximide protein synthesis inhibition counterscreen; active compounds read high
row,Structure (SMILES),max response
1,CC(C)c1c(C(=O)N/N=C/c2ccc(-c3ccccc3)cc2)nnn1-c1nonc1N,-10.6% (inactive)
2,CC(C)(C)c1ccc(C(CC(=O)O)NS(=O)(=O)Cc2ccccc2)cc1 (configuration not stated),-5.97% (inactive)
3,C[C@@H](NC(=O)OC(C)(C)C)c1nnc(S(=O)(=O)Cc2ccccc2)o1,15.5% (active)
4,CN(Cc1nc2ccccc2s1)C(=O)c1ccc(F)cc1,14.2% (inactive)
5,CCOc1ccccc1C1CC(c2cccc(NS(C)(=O)=O)c2)=NN1C(=O)c1ccccc1 (configuration not stated),-1.46% (inactive)
6,O=C(Nc1cc(C(F)(F)F)ccc1Cl)c1cc2nc3c(c(C(F)(F)F)n2n1)CCCC3,-1.76% (inactive)
7,COc1ccc(CCNc2nc3ccc(C)cc3n3cnnc23)cc1OC,-4.65% (inactive)
8,O=c1oc2ccccc2c(NC2CCCCC2)c1NS(=O)(=O)c1ccc(Cl)cc1,-6.15% (inactive)
9,COc1cc(NC(=S)N2CCCC(C)C2)c(OC)cc1Cl (configuration not stated),17.5% (active)
10,O=C(Nc1ccccc1)c1ccc2c(c1)OCCCO2,41.3% (active)
11,CN(CC1CCCO1)S(=O)(=O)c1ccc(C(=O)Nc2ccc(F)cc2)cc1 (configuration not stated),3.84% (inactive)
12,CONC(=O)c1cc(OCC(F)(F)F)ccc1OCC(F)(F)F,-3.39% (inactive)
13,CCOc1cccc(/C=N/NC(=S)NCCN2CCOCC2)c1O,9.08% (inactive)
14,Cc1ccc(NC(=O)c2oc(=O)c3ccccc3c2-c2ccccc2)c(C)c1,-5.99% (inactive)
15,CN(CCc1ccccn1)C(=O)c1ccc(OC2CCN(CCc3ccccc3)CC2)cc1,17% (active)
16,COc1ccc(S(=O)(=O)N2CCOCC2)cc1C(=O)Nc1nc2ccccc2s1,8.09% (inactive)
17,COCCn1c(SCC(=O)Nc2ccccc2F)nc2c(c1=O)SCC2,8.88% (inactive)
18,O=C(COc1ccc(Cl)cc1Cl)N/N=C/c1ccccn1,13.4% (inactive)
19,COc1ccc(NC(=O)C2CCC(CNS(=O)(=O)c3csc(C(N)=O)c3)CC2)cc1OC (configuration not stated),-7.21% (inactive)

row,Structure (SMILES),max response
1,NS(=O)(=O)c1cc(C(=O)NCCOc2ccccc2)c(Cl)cc1Cl,-1.96% (inactive)
2,Cc1ccc(C)c(N2CCN(C(=O)CCCCCn3c(=S)[nH]c4ccc(N5CCOCC5)cc4c3=O)CC2)c1,9.94% (inactive)
3,O=C(O)c1cccc(N=NN2CCCCCC2)c1,69.7% (active)
4,CONc1nc2nonc2nc1NOC,-2.64% (inactive)
5,COc1ccc(C2CC(O)(c3ccccc3)Oc3cc(C)cc(C)c32)cc1 (configuration not stated),15.7% (inactive)
6,c1ccc(-n2ncc3c(N4CCCC4)ncnc32)cc1,8.89% (inactive)
7,Cc1ccc(SCc2c(C(=O)N/N=C/C3CC=CCC3)nnn2-c2nonc2N)cc1 (configuration not stated),-2.54% (inactive)
8,CCN(CC(=O)Nc1ccc2c(c1)OCCO2)Cc1cc(=O)oc2cc(C)c(C)cc12,11.2% (active)
9,CCc1ccc(NC(=O)CN2C(=O)CSC2=O)cc1,24.5% (active)
10,O=C(CCCN1C(=O)/C(=C/c2cccs2)SC1=S)Nc1ccc(O)cc1,8.82% (inactive)
11,COc1cccc(CN(C)C(=O)CC23CC4CC(CC(C4)C2)C3)c1OC,-3.61% (inactive)
12,CCNC(=O)CCc1nc(-c2ccc(C(C)(C)C)cc2)no1,34.3% (active)
13,O=C(c1cc2ccccc2o1)N1CCN(Cc2ccccc2)CC1,20.5% (active)
14,COc1ccc(C(C(=O)NC2CCCC2)N(CCCO)C(=O)Cn2nnc(-c3ccc(C)o3)n2)cc1 (configuration not stated),-4.49% (inactive)
15,CCOc1ccccc1/C=N/NC(=O)CNC(=O)COc1ccccc1,8.7% (inactive)
16,CCOc1ccc2nc(/N=C/c3nc(-c4ccccc4)oc3O)sc2c1,-1.31% (inactive)
17,O=C(c1ccco1)N1CCN(C(=S)Nc2cc(F)cc(F)c2)CC1,-0.627% (inactive)
18,O=C(Cn1c(=O)sc2ccccc21)Nc1nc2c(s1)CCCC2,3.35% (inactive)
